Several values for one entry are separate records, joined by “and”; a condition that tells them apart may be missing. Equal entries are not always repeated. In all, about 5,500 compounds went through this assay and about 2,000 (36%) were called active. Inconclusive results (about 18%) are left out. Cut-off read from the data, not from the text of the source: active = normalized growth mostly below about 0.91 (no sharp cut-off); inconclusive = no clear call, values can overlap the other calls; inactive = mostly above about 0.92. Some of the results follow.
Test: chemical genetic growth profiling, strain panel (AID 1159580);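 note: tested at 20 µM; growth read once vehicle control cultures reached saturation at 30 °C; 1 = growth at the plate median or of vehicle wells; lower values mean less growth of the strain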
Settings: S. cerevisiae deletion strains, growth OD

Measured: normalized growth

CO[C@H]1C[C@H](O[C@H]2[C@H](C)[C@@H](OC3O[C@H](C)C[C@H](N(C)C)[C@H]3OC(C)=O)[C@@H](C)C[C@]3(CO3)C(=O)[C@H](C)[C@@H](OC(C)=O)[C@@H](C)[C@@H](C)OC(=O)[C@@H]2C)O[C@@H](C)[C@@H]1OC(C)=O (some centres undefined)
inactive: locus YAL021C, strain ccr4, hits give low values 0.998 | locus YAL026C, strain drs2, hits give low values 1.01 | locus YAL030W, strain snc1, hits give low values 0.989 | locus YBL061C, strain skt5, hits give low values 1 | locus YBR009C, strain hhf1, hits give low values 0.997 | locus YBR021W, strain FUR4, hits give low values 0.996 | locus YBR023C, strain chs3, hits give low values 0.996 | locus YBR171W, strain sec66, hits give low values 1.01 | locus YBR229C, strain ROT2, hits give low values 1.01 | locus YBR231C, strain swc5, hits give low values 0.996 | locus YBR279W, strain paf1, hits give low values 1 | locus YCL011C, strain gbp2, hits give low values 1.01 | locus YCL016C, strain dcc1, hits give low values 1 | locus YCL029C, strain bik1, hits give low values 0.997 | locus YCL061C, strain MRC1, hits give low values 0.992 | locus YCL069W, strain vba3, hits give low values 0.994 | locus YCR088W, strain abp1, hits give low values 0.994 | locus YDL005C, strain med2, hits give low values 0.985 | locus YDL035C, strain GPR1, hits give low values 1.01 | locus YDL040C, strain nat1, hits give low values 0.998 | locus YDL074C, strain BRE1, hits give low values 1 | locus YDL101C, strain DUN1, hits give low values 1.01 | locus YDL134C, strain PPH21, hits give low values 1 | locus YDL185W, strain tfp1, hits give low values 0.981 | locus YDL192W, strain arf1, hits give low values 0.989 | locus YDR001C, strain nth1, hits give low values 0.992 | locus YDR069C, strain doa4, hits give low values 0.998 | locus YDR101C, strain arx1, hits give low values 1.01 | locus YDR137W, strain rgp1, hits give low values 1 | locus YDR159W, strain sac3, hits give low values 0.997 | locus YDR162C, strain NBP2, hits give low values 1 | locus YDR195W, strain ref2 1 | locus YDR297W, strain sur2, hits give low values 0.991 | locus YDR318W, strain mcm21, hits give low values 0.993 | locus YDR334W, strain swr1, hits give low values 1 | locus YDR335W, strain msn5, hits give low values 0.998 | locus YDR388W, hits give low values 0.979 | locus YDR392W, strain spt3, hits give low values 0.996 | locus YDR502C, strain sam2, hits give low values 0.977 | locus YEL003W, strain gim4, hits give low values 1 | locus YEL037C, strain rad23, hits give low values 0.998 | locus YEL061C, strain CIN8 (second series), hits give low values 1 | locus YEL061C, strain CIN8, hits give low values 1.01 | locus YER015W, strain faa2, hits give low values 0.998 | locus YER016W, strain bim1, hits give low values 0.997 | locus YER110C, hits give low values 0.988 | locus YER111C, strain swi4, hits give low values 1.01 | locus YER155C, strain BEM2 (second series), hits give low values 0.994 | locus YER155C, strain BEM2, hits give low values 1.01 | locus YER167W, strain BCK2, hits give low values 1 | locus YFR010W, strain ubp6, hits give low values 1.01 | locus YGL078C, strain dbp3, hits give low values 0.984 | locus YGL086W, strain mad1, hits give low values 1 | locus YGL167C, strain pmr1, hits give low values 0.996 | locus YGL173C, strain kem1, hits give low values 1.01 | locus YGL227W, strain vid30, hits give low values 1.02 | locus YGL240W, strain doc1, hits give low values 1.01 | locus YGL248W, strain PDE1, hits give low values 1.01 | locus YGL253W, strain hxk2, hits give low values 0.991 | locus YGR078C, strain PAC10, hits give low values 1.01 | locus YGR135W, strain pre9, hits give low values 0.986 | locus YGR252W, strain gcn5, hits give low values 0.933 | locus YHR013C, strain ard1, hits give low values 0.986 | locus YHR027C, strain rpn1, hits give low values 0.995 | locus YHR030C, strain SLT2, hits give low values 1.01 and 0.973 | locus YHR079C, strain IRE1 (second series), hits give low values 0.992 | locus YHR079C, strain IRE1, hits give low values 0.987 | locus YHR094C, strain hxt1, hits give low values 0.988 | locus YHR129C, strain ARP1, hits give low values 1.01 | locus YHR142W, strain chs7, hits give low values 1.01 | locus YHR200W, strain rpn10, hits give low values 0.992 | locus YIL066C, strain RNR3, hits give low values 1.01 | locus YIL073C, strain SPO22, hits give low values 1 | locus YIL125W, strain kgd1, hits give low values 0.988 | locus YIR030C, strain dcg1, hits give low values 1 | locus YJL092W, strain hpr5, hits give low values 1 | locus YJL095W, strain BCK1 (second series), hits give low values 0.99 | locus YJL095W, strain BCK1, hits give low values 1.01 and 0.973 | locus YJL115W, strain asf1, hits give low values 1.02 | locus YJL129C, strain trk1, hits give low values 0.979 | locus YJL134W, strain LCB3, hits give low values 1 | locus YJL154C, strain vps35, hits give low values 0.987 | locus YJL164C, strain tpk1, hits give low values 1 | locus YJL166W, strain qcr8, hits give low values 1 | locus YJL168C, strain set2, hits give low values 0.994 | locus YJL187C, strain SWE1 (second series), hits give low values 1.01 | locus YJL187C, strain SWE1, hits give low values 1 | locus YJR043C, strain POL32, hits give low values 0.986 | locus YJR066W, strain TOR1, hits give low values 0.955

Reference: PubChem BioAssay AID1159580 (chemical genetic matrix, 2015)
